Measurements: PubChem BioAssay (Tox21)
Values joined by “and” are separate entries in the source; they are usually repeats but may differ in a detail not shown here. Identical values can stand only once. Inconclusive results are not listed. Active and inactive are the calls of the source. Calls come from the whole dose curve; as a rule, active = well fitted curve in the direction sought with a large enough effect in the repeat runs; inconclusive = weak or mixed curves; inactive = no such curve, though single readings can be large; an effect the other way counts as inactive or inconclusive.

What follows are compounds tested against Voltage-gated inwardly rectifying potassium channel KCNH2 (Homo sapiens) (UniProt Q12809) (assay: Human Ether-a-go-go-Related Gene (hERG) channel small molecule antagonists: fluorescence cell-based qHTS assay (AID 1671200;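 for activity change, negative = inhibition: hERG-expressing U2OS cells given a thallium stimulus after FluxOR II dye loading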)). Settings: hERG-U2OS cells, FluxOR thallium flux fluorescence; series mostly up to 76.8 µM; activity change, negative = inhibition: at the top concentration.
Outline: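 Quantitative HTS in hERG-U2OS cells: thallium entry through the channel reports activity, read as continuous 480/540 nm fluorescence over 2 min after stimulus addition.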
% is set by controls: 0 for no effect and ±100 for the full control effect; potency is the fitted concentration of half-maximal effect.
Note: nearly all actives have a fitted effect of over 50% in size.

Chain of Voltage-gated inwardly rectifying potassium channel KCNH2 (Homo sapiens) (Q12809 whole entry, looked up): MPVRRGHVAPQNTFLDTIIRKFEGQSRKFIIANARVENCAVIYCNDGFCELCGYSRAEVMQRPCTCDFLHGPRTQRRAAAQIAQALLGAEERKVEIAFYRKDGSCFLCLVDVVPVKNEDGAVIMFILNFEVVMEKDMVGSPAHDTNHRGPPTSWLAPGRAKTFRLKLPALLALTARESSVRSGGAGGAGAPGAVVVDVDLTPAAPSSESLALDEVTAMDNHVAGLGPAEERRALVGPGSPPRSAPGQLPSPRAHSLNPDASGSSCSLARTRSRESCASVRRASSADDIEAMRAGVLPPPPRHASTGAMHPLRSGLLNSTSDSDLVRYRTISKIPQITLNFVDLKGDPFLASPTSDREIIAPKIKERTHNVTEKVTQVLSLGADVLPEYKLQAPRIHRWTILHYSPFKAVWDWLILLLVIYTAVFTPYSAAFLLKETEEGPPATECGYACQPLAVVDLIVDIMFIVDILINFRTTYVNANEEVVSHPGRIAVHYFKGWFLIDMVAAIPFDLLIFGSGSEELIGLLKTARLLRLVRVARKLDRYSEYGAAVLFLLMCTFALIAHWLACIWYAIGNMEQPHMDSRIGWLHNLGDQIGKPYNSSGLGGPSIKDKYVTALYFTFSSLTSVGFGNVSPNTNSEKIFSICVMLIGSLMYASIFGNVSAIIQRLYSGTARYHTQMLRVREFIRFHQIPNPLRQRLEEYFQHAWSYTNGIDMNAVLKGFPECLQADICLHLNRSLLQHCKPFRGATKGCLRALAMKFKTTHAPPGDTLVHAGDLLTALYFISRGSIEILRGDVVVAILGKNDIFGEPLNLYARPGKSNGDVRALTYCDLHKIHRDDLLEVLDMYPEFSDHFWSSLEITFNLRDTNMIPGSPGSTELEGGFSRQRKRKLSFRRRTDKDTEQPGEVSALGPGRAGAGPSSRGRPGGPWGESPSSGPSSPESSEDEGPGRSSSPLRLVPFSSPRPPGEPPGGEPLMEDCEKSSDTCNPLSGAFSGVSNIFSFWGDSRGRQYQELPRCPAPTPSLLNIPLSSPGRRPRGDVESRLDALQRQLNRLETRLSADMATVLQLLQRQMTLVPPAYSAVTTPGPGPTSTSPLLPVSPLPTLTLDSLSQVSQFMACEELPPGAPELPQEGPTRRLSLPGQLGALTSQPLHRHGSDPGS

Row | SMILES | activity change, negative = inhibition | Potency
1 | COC(=O)[C@@H](N)CCCN/C(N)=N/[N+](=O)[O-] | -1.2% [at 35.3 µM] (inactive) | –
2 | COc1cccc(C=O)c1 | -1.27% (inactive) | –
3 | CC[C@H](O)C(C[C@H](C)N(C)C)(c1ccccc1)c1ccccc1 | -7.41% (inactive) | –
4 | CCc1ccc(C2CCNCC2)cc1 | -11.9% [at 35.3 µM] (inactive) | –
5 | CCN[C@@H](C)Cc1cccc(C(F)(F)F)c1 | -2.7% [at 35.3 µM] (inactive) | –
6 | CCOC(=O)N(C)N=O | -0.649% (inactive) | –
7 | CCN(CCO)CCn1c(Cc2ccccc2)nc2c1c(=O)n(C)c(=O)n2C | -0.165% [at 35.3 µM] (inactive) | –
8 | CCCCCCCCBr | 12.8% (inactive) | –
9 | O=C(Cl)OCc1ccccc1 | 0.0933% (inactive) | –
10 | NNC(N)=O | -4.2% (inactive) | –
11 | CS(=O)(=O)c1ccc(C(=O)C2C(=O)CCCC2=O)c(Cl)c1COCC(F)(F)F | -7.73% (inactive) | –
12 | CC(C)[N+](C)(CCC(C(N)=O)(c1ccccc1)c1ccccc1)C(C)C | 0.102% [at 35.3 µM] (inactive) | –
13 | CC(Cc1ccccc1)NCCCCl (stereo not given) | – | 15.1 µM (active)
14 | NCC1(CC(=O)O)CCCCC1 | 0.561% [at 35.3 µM] (inactive) | –
15 | C[C@H]1CCCC(=O)CCC/C=C/c2cc(O)cc(O)c2C(=O)O1 | -7.78% [at 35.3 µM] (inactive) | –
16 | O=c1[nH]oc2c1CCNC2 | -0.796% [at 35.3 µM] (inactive) | –
17 | Cc1ccc2c(c1)C1CN(C)CCC1N2 (stereo not given) | -9.94% [at 15.8 µM] (inactive) | –

Row | SMILES | activity change, negative = inhibition | Potency
18 | CC(C)(C)C(=O)C(Cl)Cl | 3.23% (inactive) | –
19 | CCNc1nc(NCC)nc(SC)n1 | -0.915% (inactive) | –
20 | Cc1ccc2cc(C)ccc2c1 | -16.3% (inactive) | –
21 | Nc1c(Cl)c(F)nc(OCC(=O)O)c1Cl | -1.01% (inactive) | –
22 | CNC(=O)Oc1cc(C)c(N(C)C)c(C)c1 | 10.9% (inactive) | –
23 | CCOP(=S)(OCC)Oc1ccc(Cl)cc1Cl | -17.9% (inactive) | –
24 | Cc1ccc(-c2nc3ccc(C)cn3c2CC(=O)N(C)C)cc1 | -4.68% [at 35.3 µM] (inactive) | –
25 | CC(C)(C1CCC(O)CC1)C1CCC(O)CC1 (stereo not given) | 7.67% (inactive) | –
26 | C[C@H](CN1CCOCC1)C(C(=O)N1CCCC1)(c1ccccc1)c1ccccc1 | -18% (inactive) | –
27 | CCOC(=O)CCl | -2.67% (inactive) | –
28 | Cl/C=C/CCl | 0.0415% (inactive) | –
29 | CC(=O)CN(CC(C)=O)N=O | -9.03% (inactive) | –
30 | Oc1ccc(Cc2ccc(O)cc2)cc1 | -2.39% (inactive) | –
31 | C[C@H](N)C(=O)c1ccccc1 | -1.69% (inactive) | –
32 | CCOC(=O)c1ncn2c1CN(C)C(=O)c1c(I)cccc1-2 | 0.715% [at 35.3 µM] (inactive) | –
33 | Clc1ccc(C(Cl)(Cl)Cl)cn1 | 2.09% (inactive) | –
34 | C=CC(=O)OCCN(C)C | -3.41% (inactive) | –

What follows are compounds tested against Cytochrome P450 3A4 (Homo sapiens) (UniProt P08684) (assay: Cytochrome P450 Family 3 Subfamily A Member 4 (CYP3A4) small molecule antagonists: luciferase reporter qHTS assay (AID 1671201)). Settings: P450-Glo CYP3A4 enzyme, luciferin luminescence, 1 h; series mostly up to 115 µM; activity change, negative = inhibition: at the top concentration.
Outline: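 Inhibition of CYP3A4 is measured as loss of light: the enzyme converts a proluciferin substrate to luciferin, detected luminescently. Reaction ran 1 h at room temperature with NADPH regeneration after a 10 min compound preincubation.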

Chain of Cytochrome P450 3A4 (Homo sapiens) (P08684 whole entry, looked up): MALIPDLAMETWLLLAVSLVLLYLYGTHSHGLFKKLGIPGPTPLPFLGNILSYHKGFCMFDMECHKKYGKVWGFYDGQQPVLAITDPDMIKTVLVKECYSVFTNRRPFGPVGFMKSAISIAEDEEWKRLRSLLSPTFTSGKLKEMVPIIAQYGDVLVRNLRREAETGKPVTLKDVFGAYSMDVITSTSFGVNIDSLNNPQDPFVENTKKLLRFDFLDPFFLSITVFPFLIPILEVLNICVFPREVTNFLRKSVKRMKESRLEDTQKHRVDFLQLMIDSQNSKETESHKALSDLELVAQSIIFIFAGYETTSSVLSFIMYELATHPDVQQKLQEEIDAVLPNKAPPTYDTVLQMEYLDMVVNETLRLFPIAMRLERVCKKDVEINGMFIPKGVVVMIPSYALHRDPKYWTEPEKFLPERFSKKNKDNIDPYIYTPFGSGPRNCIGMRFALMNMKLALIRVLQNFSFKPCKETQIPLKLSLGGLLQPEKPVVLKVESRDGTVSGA

Row | SMILES | activity change, negative = inhibition | Potency
35 | COc1cccc(C=O)c1 | 1.57% (inactive) | –
36 | CCc1ccc(C2CCNCC2)cc1 | 1.82% [at 52.9 µM] (inactive) | –
37 | CCN[C@@H](C)Cc1cccc(C(F)(F)F)c1 | 2.91% [at 52.9 µM] (inactive) | –
38 | CCOC(=O)N(C)N=O | 6.25% (inactive) | –
39 | CCN(CCO)CCn1c(Cc2ccccc2)nc2c1c(=O)n(C)c(=O)n2C | 2.13% [at 52.9 µM] (inactive) | –
40 | CCCCCCCCBr | 9.05% (inactive) | –
41 | O=C(Cl)OCc1ccccc1 | 5.58% (inactive) | –
42 | NNC(N)=O | 3.82% (inactive) | –
43 | NCC1(CC(=O)O)CCCCC1 | 10.1% [at 52.9 µM] (inactive) | –
44 | C[C@H]1CCCC(=O)CCC/C=C/c2cc(O)cc(O)c2C(=O)O1 | – | 122 nM (active) and 184 nM (active)
45 | CCN1CCCC1CNC(=O)C(O)(c1ccccc1)c1ccccc1 (stereo not given) | – | 4.9 µM (active)
46 | O=c1[nH]oc2c1CCNC2 | -0.633% [at 52.9 µM] (inactive) | –
47 | Cc1ccc2c(c1)C1CN(C)CCC1N2 (stereo not given) | 8.41% [at 23.6 µM] (inactive) | –
48 | CC(C)(C)C(=O)C(Cl)Cl | 1.73% (inactive) | –
49 | CCNc1nc(NCC)nc(SC)n1 | 56.9% (inactive) | –
50 | Cc1ccc2cc(C)ccc2c1 | 1.45% (inactive) | –
51 | Nc1c(Cl)c(F)nc(OCC(=O)O)c1Cl | 33.7% (inactive) | –
52 | CNC(=O)Oc1cc(C)c(N(C)C)c(C)c1 | 9.56% (inactive) | –
53 | CCOP(=S)(OCC)Oc1ccc(Cl)cc1Cl | – | 2.83 µM (active)
54 | CC(C)(C1CCC(O)CC1)C1CCC(O)CC1 (stereo not given) | 3.15% (inactive) | –
55 | CCOC(=O)CCl | 10.7% (inactive) | –
56 | Cl/C=C/CCl | 14.5% (inactive) | –
57 | CC(=O)CN(CC(C)=O)N=O | 4.84% (inactive) | –
58 | Oc1ccc(Cc2ccc(O)cc2)cc1 | -30.8% (inactive) | –
59 | CCOC(=O)c1ncn2c1CN(C)C(=O)c1c(I)cccc1-2 | -6.94% [at 52.9 µM] (inactive) | –
60 | C=CC(=O)OCCN(C)C | 0.463% (inactive) | –
